Consider 22 compounds from PubChem BioAssay (NCATS).

Assay [1] concerns the target Glutathione peroxidase 1 (Homo sapiens) (UniProt P07203). The assay is described as follows: Primary qHTS Assay for Inhibitors of Recombinant Selenoprotein Glutathione Peroxidase 1 (GPX1) (AID 1845191). Also: nearly all actives have a fitted effect of over 65% in size. Also: potency is read from the fitted curve at half-maximal effect. In a few lines:
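10 nM GPX1 + cpd, 30 min RT; start w/ 1 mM GSH, 0.5 mM cumene hydroperoxide, 0.5 mM NADPH, 100 nM GR, 0.01% BSA; buffer 50 mM Tris-HCl pH 7.5, 2 mM EDTA, 150 mM NaCl; Fl 340/450, 0 & 15 min.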
On the technique in general: qHTS replaces the single test concentration by a dilution series.

Assay [2] concerns the target Phospholipid hydroperoxide glutathione peroxidase GPX4 (Homo sapiens) (UniProt P36969). The assay is described as follows: Primary qHTS Assay for Inhibitors of Recombinant Selenoprotein Glutathione Peroxidase 4 (GPX4) (AID 1845192). Also: nearly all actives have a fitted effect of over 65% in size. Also: potency is read from the fitted curve at half-maximal effect. In a few lines:
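NADPH consumption, followed by fluorescence at 340/450 nm between 0 and 15 min, reports GPX4 activity via coupled glutathione reductase (100 nM). Enzyme 200 nM was pre-exposed to compound 30 min; 0.5 mM cumene hydroperoxide and 1 mM GSH served as substrates.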

The nature of assay [3]: Quantitative High-Throughput drug screen in 47 multiple myeloma cell lines against the NCATS MIPE library collection: FR4_PLB cell viability assay (AID 1918924; also: nearly all actives have a fitted effect of over 35% in size; also: potency is read from the fitted curve at half-maximal effect). Summed up: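 Primary qHTS used for cherry-picking: cells at 500/well, library compounds for 48 h (37C, 5% CO2), luminescent ATP assay.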
Assay [4] in a line: Quantitative High-Throughput drug screen in 47 multiple myeloma cell lines against the NCATS MIPE library collection: EJM_DSMZ cell viability assay (AID 1918926; also: nearly all actives have a fitted effect of over 30% in size; also: potency is read from the fitted curve at half-maximal effect). In a few lines: (§1)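 Viability readout: CellTiter-Glo luminescence following 5 min room-temperature incubation with reagent. Prior exposure: 48 h, 37C, humidified 5% CO2, 500 cells per well.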
Assay [5] can be described thus: Quantitative High-Throughput drug screen in 47 multiple myeloma cell lines against the NCATS MIPE library collection: AMO1_DSMZ cell viability assay (AID 1918927; also: nearly all actives have a fitted effect of over 30% in size; also: potency is read from the fitted curve at half-maximal effect). Summed up:
as §1

A short description of assay [6]: Quantitative High-Throughput drug screen in 47 multiple myeloma cell lines against the NCATS MIPE library collection: ARP1_JJKsccF8 cell viability assay (AID 1918928; also: nearly all actives have a fitted effect of over 40% in size; also: potency is read from the fitted curve at half-maximal effect). Summed up:
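Myeloma cells, 500 per well, were exposed to MIPE 4.0 drugs by pin transfer for 48 h at 37 °C, 5% CO2. Viability was read as ATP luminescence with CellTiter-Glo, normalised to DMSO-only (100%) and medium-only (0%) wells.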

The nature of assay [7]: Quantitative High-Throughput drug screen in 47 multiple myeloma cell lines against the NCATS MIPE library collection: ARD_JJKsccE7 cell viability assay (AID 1918929; also: potency is read from the fitted curve at half-maximal effect). In a few lines:
as §1

Assay [8] can be described thus: Quantitative High-Throughput drug screen in 47 multiple myeloma cell lines against the NCATS MIPE library collection: Delta47_JCRB cell viability assay (AID 1918925; also: nearly all actives have a fitted effect of over 45% in size; also: potency is read from the fitted curve at half-maximal effect). In a few lines:
as §1

For assay [9], the system named is Nanoluciferase (engineered Oplophorus gracilirostris luciferase). The assay is described as follows: Primary Nanoluciferase (NLuc) qHTS assay for identification of artifact compounds. (AID 1845222). Also: series mostly up to about 54 µM. In a few lines: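 Luminescence from secreted NLuc (filtered, 1:55-diluted S16 cell medium) read 5 min after Nano-Glo substrate; compounds preincubated 15 min, RT. Hill fits of inhibition normalized to DMSO and no-enzyme.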

Assay [10] can be described thus: Primary redox qHTS assay for identification of artifact compounds. (AID 1845223). In a few lines: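 Amplex Red (25 uM) and HRP (250 mU/mL) in HBSS, with compounds for 15 min, then 250 uM DTT for 30 min, room temperature, dark. Fluorescence 525/598 nm read; normalized to DMSO and 10 uM DA3003; Hill fit.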

Several values for one entry are separate records, joined by “and”; a condition that tells them apart may be missing. Equal entries are not always repeated. Records with an inconclusive call do not appear. Activity calls are given as the source filed them. Calls follow the shape of the dose curve; as a rule, active = well fitted curve in the direction sought with a large enough effect; inconclusive = small, poorly fitted or top-dose-only effect, or another doubt; inactive = no such curve, though single readings can be large; an effect the other way counts as inactive or inconclusive.

Glutathione peroxidase 1 (Homo sapiens), sequence (P07203 whole entry, looked up): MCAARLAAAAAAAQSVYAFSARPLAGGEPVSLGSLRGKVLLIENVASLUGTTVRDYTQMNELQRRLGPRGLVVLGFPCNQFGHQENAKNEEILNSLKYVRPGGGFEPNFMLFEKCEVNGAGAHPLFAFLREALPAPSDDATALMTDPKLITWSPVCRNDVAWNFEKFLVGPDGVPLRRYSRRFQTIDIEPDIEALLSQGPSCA
Phospholipid hydroperoxide glutathione peroxidase GPX4 (Homo sapiens), sequence (P36969 whole entry, looked up): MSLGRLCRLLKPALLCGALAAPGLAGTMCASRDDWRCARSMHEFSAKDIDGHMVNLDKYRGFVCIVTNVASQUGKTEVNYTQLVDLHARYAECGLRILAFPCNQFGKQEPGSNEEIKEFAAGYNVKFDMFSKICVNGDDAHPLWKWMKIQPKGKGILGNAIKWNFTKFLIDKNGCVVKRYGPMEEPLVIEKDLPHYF

For the compound `CCCCc1ccc2nc(NC(=O)OC)[nH]c2c1`, the Potency entry in assay [1], in assay [2] and in assay [5] was “inactive” throughout. The Potency in [3] was 0.0021 µM (active); in assay [4] it was 0.0264 µM (active); in assay [6], 0.0066 µM (active); in assay [7], 0.0093 µM (active).
Consider `CCCc1cc(=O)[nH]c(=S)[nH]1`, for which the Potency entry in [1], in [2], in assay [3], in [4], in assay [5] and in assay [6] was “inactive” each time. In [7], the Potency entry is “inactive”.
With `Cc1cc(=O)oc2cc(O)ccc12`, the Potency in [1] is 18 µM (active) and 4.09 µM (active); in [2], 12.8 µM (active) and 1.61 µM (active). The Potency result in assay [3], in assay [4], in assay [5], in [6] and in assay [7] was “inactive” throughout.
Consider `Nc1cc(C(Cl)=C(Cl)Cl)c(S(N)(=O)=O)cc1S(N)(=O)=O`, for which the Potency result in assay [1], in assay [2], in assay [3], in assay [8], in [4] and in [5] was “inactive” each time. Further, the Potency entry in [6] and in [7] was “inactive” each time.
Take `Nc1ccn([C@@H]2O[C@H](CO)[C@@H](O)C2O)c(=O)n1` (some centres not stated): the Potency result in assay [1], in assay [2], in assay [3], in assay [8], in assay [4] and in assay [5] was “inactive” throughout. Besides, the Potency in assay [7] was 8.33 µM (active).
Take `CC1=C(C)C(=O)C(C(CCCCCC(=O)O)c2ccccc2)=C(C)C1=O` (configuration not stated): the Potency entry in assay [1], in [3] and in assay [4] was “inactive” each time. For the same compound, in assay [2], the Potency is 11.2 µM (active).
Turning to `Cc1cc(C2CCCCC2)n(O)c(=O)c1`, the Potency result in assay [1] and in assay [2] was “inactive” throughout. The Potency in assay [3] was 6.62 µM (active); in assay [8] it was 6.62 µM (active); in assay [4], 16.6 µM (active); in assay [5] it was 7.43 µM (active); in assay [6] it was 9.35 µM (active); in [7] it was 9.35 µM (active).
In the case of `Cc1cc2c(s1)Nc1ccccc1N=C2N1CCN(C)CC1`, the Potency in assay [1] is 16.1 µM (active). For the same compound, the Potency entry in assay [2], in assay [3], in assay [8], in [4], in assay [5] and in assay [6] was “inactive” throughout. Besides, the result in assay [9] and in [10] was inactive.
As for `C[Se]CCC(N)C(=O)O` (configuration not stated), the Potency result in assay [1], in assay [2], in assay [3], in [8], in [4] and in assay [6] was “inactive” throughout. The Potency entry in assay [7] is “inactive”.
`Cc1nc2n(c(=O)c1CCN1CCC(c3noc4cc(F)ccc34)CC1)CCCC2`: the Potency entry in assay [1], in [2], in [3], in [4], in assay [5] and in assay [6] was “inactive” in each case. In addition, in assay [7], the Potency result was “inactive”.
`Cc1ncc([N+](=O)[O-])n1CC(C)O` (configuration not stated): the Potency entry in assay [1], in assay [2], in assay [3], in [4], in [5] and in [6] was “inactive” throughout. Moreover, the Potency result in assay [7] is “inactive”.
For the compound `Nc1nc(Cl)nc2c1ncn2[C@H]1C[C@H](O)[C@@H](CO)O1`, the Potency entry in [1] and in assay [2] was “inactive” throughout. Also, the Potency was 3.72 µM (active) in assay [3], 0.235 µM (active) in assay [8] and 0.187 µM (active) in assay [5].
For the compound `Cc1nc(-c2ccc(OCC(C)C)c(C#N)c2)sc1C(=O)O`, the Potency entry in assay [1], in assay [2], in assay [3], in [8], in assay [4] and in assay [5] was “inactive” in each case. The Potency entry in assay [6] and in [7] was “inactive” throughout.
Consider `Cc1ccc(C)c(OCCCC(C)(C)C(=O)O)c1`, for which the Potency entry in assay [1], in assay [2], in assay [3] and in assay [6] was “inactive” in each case. Also, the Potency in assay [8] is 16.6 µM (active).
For the compound `CC1(C)CCC(C)(C)c2cc(NC(=O)c3ccc(C(=O)O)cc3)ccc21`, the Potency result in assay [1], in assay [3] and in assay [6] was “inactive” throughout. Further, the Potency in assay [2] was 10 µM (active); in assay [8] it was 16.6 µM (active); in assay [7], 13.2 µM (active).
Take `CC(C)(S)[C@@H](N)C(=O)O`: the outcome in assay [1] is “inactive [at 4.49 µM]”; in assay [2], “inactive [at 4.52 µM]”. Besides, the Potency result in assay [3], in assay [4], in [5], in [6] and in assay [7] was “inactive” each time.
For `CCC[C@@H]1C[C@@H](C(=O)N[C@@H]([C@H]2O[C@H](SC)[C@H](O)[C@@H](O)[C@H]2O)[C@@H](C)O)N(C)C1`, the Potency result in assay [1], in assay [2], in assay [3], in assay [5], in assay [6] and in assay [7] was “inactive” throughout. In [4], the Potency was 3.32 µM (active).
For the compound `CCCOc1ccc2nc(NC(=O)OC)[nH]c2c1`, the Potency entry in assay [1], in assay [2] and in assay [3] was “inactive” throughout. Moreover, the Potency in assay [8] was 0.0118 µM (active); in assay [5], 0.001 µM (active); in [7] it was 0.001 µM (active).
Turning to `Nc1cccc2c1CN(C1CCC(=O)NC1=O)C2=O` (configuration not stated), the Potency result in [1], in [2], in assay [3], in [8], in assay [4] and in assay [6] was “inactive” in each case.
For the compound `CN(C)c1ccc(O)c2c1C[C@H]1C[C@H]3[C@H](N(C)C)C(=O)C(C(N)=O)=C(O)[C@@]3(O)C(=O)C1=C2O`, the Potency entry in assay [1], in assay [5] and in assay [7] was “inactive” in each case. The results for the Potency in assay [3], in assay [4] and in assay [6] were 20.9 µM (active), 14.8 µM (active) and 16.6 µM (active), respectively.
In the case of `Cc1c(C(=O)NN2CCCCC2)nn(-c2ccc(Cl)cc2Cl)c1-c1ccc(Cl)cc1`, the Potency entry in assay [1], in assay [2] and in assay [4] was “inactive” each time. Besides, the Potency in assay [5] and in assay [7] was 16.6 µM (active) in each case.
In the case of `COc1cc(C(C)=O)ccc1OCCCN1CCC(c2noc3cc(F)ccc23)CC1`, the Potency result in assay [1], in assay [2] and in assay [4] was “inactive” each time.
